# From PubChem BioAssay
# Active and inactive are the calls of the source. Unless noted, the rule behind the calls is not given here.
# Key:
# [1] = tested on: Aerobactin synthetase IucA (Klebsiella pneumoniae); assay: inhibition of K. pneumoniae IucA enzyme – biochemical, Tocris library, absorbance (AID 1345561); conditions: purified IucA enzyme assay, absorbance (OD) read-out; stronger effect = lower value;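 tested at 8 µM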;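 note: 100% = enzyme without compound and 0% = no enzyme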
# [2] = viability loss with induced miR-34 in A549 – imaging, A549 dox-inducible miR-34, nuclei and caspase counts, primary screen (AID 1347080;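 active = compounds whose cell count with miR-34 switched on is under 0.7 times the count with it off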); conditions: A549 miR-34 inducible, Hoechst nuclei count, 48 h
# [3] = galactose survival enhancers in mitochondrial complex I cybrids – cell-based, galactose medium, ATP luminescence, primary screen (AID 1645843;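 active = z-score of at least 1.8 in each of two replicates, scored against plate mean and spread of sample wells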;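 note: positive z means more ATP and so rescue of galactose-driven cybrid death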); conditions: complex I mutant cybrid cells, 72 h, stronger effect = higher value
# [4] = stronger effect = lower value, cell number ratio, induced over uninduced
# [5] = measured here: relative caspase fold change +Dox/-Dox
# [6] = measured here: total cells with miR-34 induction, stronger effect = lower value
# [7] = measured here: total cells without miR-34 induction
SMILES,remaining activity [1],"fold change [2, 4]","fold change [2, 5]","cell count [2, 6]","cell count [2, 7]",z-score [3]
Cc1ccc(/C=C2\CNC/C(=C\c3ccc(C)cc3)C2=O)cc1,95.5% (inactive),0.9 (inactive),0.964,500,556,-0.645 (inactive)
O[C@@H]1[C@H](O)[C@@H](CCl)O[C@H]1n1cnc2c(NC3CC4CCC3C4)ncnc21 (some centres undefined),108% (inactive),0.921 (inactive),1.85,8570,9310,1.96 (inactive)
CCN(CC)c1ccc(/C=N/NC(=O)c2ccc(O)cc2)cc1,100% (inactive),0.945 (inactive),1.02,5490,5810,0.055 (inactive)
Cc1nc2c(c(=O)[nH]1)CSCC2,100% (inactive),0.983 (inactive),1.6,9080,9230,-0.035 (inactive)
CCCCn1c(=O)c2[nH]c(C34CC5CC(CC3C5)C4)nc2n(CCCO)c1=O,106% (inactive),1.02 (inactive),1.81,5180,5060,0.41 (inactive)
Nc1nc(NCCc2ccc(O)cc2)nc2nc(-c3ccco3)nn12,109% (inactive),0.809 (inactive),1.15,6780,8380,-0.54 (inactive)
CN(C)c1nc(N)c(C(=O)Nc2cccnc2)nc1Cl,113% (inactive),0.904 (inactive),1.39,5930,6560,0.61 (inactive)
O=C(Cc1ccccc1)Nc1nc2ccc(Cl)cc2c2nc(-c3ccco3)nn12,112% (inactive),1 (inactive),0.707,7840,7820,0.635 (inactive)
O=c1[nH]ccc2c(S(=O)(=O)N3CCCNCC3)cccc12,105% (inactive),0.922 (inactive),0.813,9480,10300,-0.145 (inactive)
CC1=C(/C=C/C(=C/C=C/C(C)=C/C(=O)O)c2ccc(C)cc2)C(C)(C)CCC1,105% (inactive),0.936 (inactive),1.77,6950,7420,0.99 (inactive)
N=C(N)c1ccc(N2CCN(C3CCN(CC(=O)O)CC3)CC2)cc1,115% (inactive),1 (inactive),0.72,9390,9350,-0.165 (inactive)
CCCC[P+](CCCC)(CCCC)Cc1ccc(NC(=O)[C@@H](Cc2ccc3ccccc3c2)NC(=NC2CCCCC2)NC2CCCCC2)cc1,117% (inactive),1.01 (inactive),1.13,2940,2900,-0.83 (inactive)
OC[C@H]1O[C@@H](n2cnc3c(N[C@H]4CCC[C@@H]4O)ncnc32)[C@H](O)[C@@H]1O,116% (inactive),0.959 (inactive),0.92,8820,9190,0.09 (inactive)
O=C(O)COc1ccc(OCCNC[C@@H](O)COc2ccccc2)cc1,89.3% (inactive),0.984 (inactive),1.02,8850,8990,0.955 (inactive)
O=C(O)CCC/C=C\C[C@@H]1CO[C@H](C(F)(F)F)O[C@@H]1c1ccccc1O,111% (inactive),0.924 (inactive),0.777,7790,8430,0.14 (inactive)
CN(CC[C@@H](Oc1ccc(-c2ccccc2)cc1)c1ccc(F)cc1)CC(=O)O,116% (inactive),0.898 (inactive),1.24,7970,8870,0.455 (inactive)
C=C1C(=O)O[C@@H]2/C=C(\C)CC/C=C(\C)CC[C@@H]12,118% (inactive),1.04 (inactive),1.29,8100,7810,-0.605 (inactive)
O=C(NCCN1CCCCC1)c1ccc(I)cc1,103% (inactive),0.954 (inactive),0.747,9320,9760,0.155 (inactive)
COc1cc2c(cc1OC)C(c1ccc(N)cc1)=NNC(=O)C2,103% (inactive),1.07 (inactive),0.53,4030,3760,0.045 (inactive)
Clc1cccc2c1CN(C1=NCCN1)C2,99.4% (inactive),0.914 (inactive),0.792,9080,9940,-0.085 (inactive)

SMILES,remaining activity [1],"fold change [2, 4]","fold change [2, 5]","cell count [2, 6]","cell count [2, 7]",z-score [3]
CN(CCOc1ccc(CC(Nc2ccccc2C(=O)c2ccccc2)C(=O)O)cc1)c1ccccn1 (centres undefined),103% (inactive),0.954 (inactive),1.08,7420,7780,1.48 (inactive)
CS(=O)(=O)c1ccc(Cn2c3c(c4cc(F)cc(F)c42)CCCC3CC(=O)O)cc1 (centres undefined),110% (inactive),0.908 (inactive),0.675,8590,9460,0.655 (inactive)
CS/C(N)=C(C#N)/C(C#N)=C(\N)SC,109% (inactive),0.85 (inactive),1.19,8330,9800,-0.595 (inactive)
C[C@@H]1O[C@@]2(CS1)CN1CCC2CC1 (racemic),111% (inactive),0.892 (inactive),1.88,8540,9570,0.375 (inactive)
Cc1c(C(=O)N(C)C2CCCCC2)sc2nc3ccc(N)cc3n12,121% (inactive),0.956 (inactive),1.28,7660,8010,-0.64 (inactive)
CC[N+](C)(CC)CC(=O)Nc1c(C)cccc1C,109% (inactive),0.963 (inactive),0.801,8930,9270,0.265 (inactive)
Cc1c(C2CCN(CCc3ccccc3)CC2)noc1-c1ccc(Cl)cc1,92.3% (inactive),0.891 (inactive),0.892,6770,7590,-0.21 (inactive)
CC[C@]1(O)C[C@H]2CN(CCc3c([nH]c4ccccc34)[C@@](C(=O)OC)(c3cc4c(cc3OC)N(C)[C@H]3[C@@](O)(C(=O)OC)[C@H](OC(C)=O)[C@]5(CC)C=CCN6CC[C@]43[C@@H]65)C2)C1,123% (inactive),1.06 (inactive),0.382,1570,1480,-0.65 (inactive)
CC(C)[C@H]1c2ccc(F)cc2CC[C@@]1(CCN(C)CCCc1nc2ccccc2[nH]1)OC(=O)C1CC1,104% (inactive),0.792 (inactive),1.77,263,332,-0.705 (inactive)
NC(C(=O)O)c1ccc(C(=O)O)c(O)c1 (centres undefined),93.9% (inactive),0.966 (inactive),1.12,9030,9350,-0.31 (inactive)
O=c1nc2ccccc2c2n1CC(CN1CCN(c3ccccc3)CC1)N2 (centres undefined),100% (inactive),0.869 (inactive),0.649,9300,10700,-0.605 (inactive)
N#Cc1ccccc1OCC(O)CNCCNC(=O)Nc1ccccc1 (centres undefined),118% (inactive),0.847 (inactive),1.36,8970,10600,-0.64 (inactive)
Cn1cnnc1Sc1c([N+](=O)[O-])ncn1C,103% (inactive),0.949 (inactive),1.89,8370,8820,-0.12 (inactive)
N[C@@H](Cc1cc(-c2ccc(Cl)cc2Cl)cc(CP(=O)(O)O)c1O)C(=O)O,115% (inactive),0.913 (inactive),0.553,8540,9350,0.635 (inactive)
C=CCNC(=O)c1cc([N+](=O)[O-])cc2c(=O)[nH]c(Nc3ccc(Cl)c(Cl)c3)nc12,116% (inactive),0.926 (inactive),0.827,8840,9550,-0.09 (inactive)
Nc1c(S(=O)(=O)O)cc(Nc2cccc3ccccc23)c2c1C(=O)c1ccccc1C2=O,109% (inactive),0.981 (inactive),1.43,9410,9590,3.16 (active)
CCCCc1nn(-c2ccccc2C(F)(F)F)c(=O)n1Cc1ccc(-c2ccccc2S(=O)(=O)NC(=O)c2sccc2C)cc1,91.8% (inactive),0.921 (inactive),1.21,7450,8080,4.89 (active)
CS(=O)(=O)Nc1c(O)ccc2c1CCCC2C1=NCCN1 (centres undefined),114% (inactive),1 (inactive),0.792,9080,9050,-0.21 (inactive)
CCCCCCCNS(=O)(=O)c1cccc2c(Cl)cccc12,95% (inactive),0.865 (inactive),0.629,8130,9410,-0.5 (inactive)
